# Compound activity from PubChem.
# VP16 counter – VP16 counterscreen qHTS for inhibitors of ROR gamma transcriptional activity | Drosophila S2 Gal4-VP16 UAS-luciferase, luminescence, 20 h | Potency, µM (top dose mostly 53.6 µM), for inactives: at the top dose activity, negative = inhibition, actives largely listed as inhibitors | 310,000 compounds, 3.5% hits | AID 2546, 2010;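 also: Gal4-VP16 expression switched on by copper sulfate through the metallothionein promoter; nearly all actives have a fitted effect of over 50% in size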
# ALDH1A1 inh – qHTS Assay for Inhibitors of Aldehyde Dehydrogenase 1 (ALDH1A1); AID 1030, 2008; 220,000 compounds, 7.3% hits; Aldehyde dehydrogenase 1A1 (Homo sapiens), P00352; Purified ALDH1A1, NADH fluorescence, propionaldehyde substrate; Potency, µM (highest dose often 75.3 µM), without a hit: at the highest dose activity, negative = inhibition, actives largely listed as inhibitors; active = well fitted inhibition curve with a large enough effect, not every such curve was filed as active; inconclusive = small, poorly fitted or top-dose-only effect, or another doubt; inactive = no such curve, though single readings can be large or run the other way;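 also: plate controls were no enzyme wells and a reference inhibitor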
# PLK1 PBD inh – qHTS for Inhibitors of PLK1-PDB (polo-like kinase 1 - polo-box domain): Primary Screen; Plk1 PBD binding of FITC phosphopeptide, fluorescence polarization; AID 720504, 2013; 360,000 compounds, 2.8% hits; Serine/threonine-protein kinase PLK1 (Homo sapiens), P53350; Potency, µM, inactives show max response, negative = inhibition, hits mostly inhibitors; also: series mostly up to about 57 µM; nearly all actives have a fitted effect of over 65% in size
# Target sequence (P53350 whole entry, looked up, the tested form may be a part): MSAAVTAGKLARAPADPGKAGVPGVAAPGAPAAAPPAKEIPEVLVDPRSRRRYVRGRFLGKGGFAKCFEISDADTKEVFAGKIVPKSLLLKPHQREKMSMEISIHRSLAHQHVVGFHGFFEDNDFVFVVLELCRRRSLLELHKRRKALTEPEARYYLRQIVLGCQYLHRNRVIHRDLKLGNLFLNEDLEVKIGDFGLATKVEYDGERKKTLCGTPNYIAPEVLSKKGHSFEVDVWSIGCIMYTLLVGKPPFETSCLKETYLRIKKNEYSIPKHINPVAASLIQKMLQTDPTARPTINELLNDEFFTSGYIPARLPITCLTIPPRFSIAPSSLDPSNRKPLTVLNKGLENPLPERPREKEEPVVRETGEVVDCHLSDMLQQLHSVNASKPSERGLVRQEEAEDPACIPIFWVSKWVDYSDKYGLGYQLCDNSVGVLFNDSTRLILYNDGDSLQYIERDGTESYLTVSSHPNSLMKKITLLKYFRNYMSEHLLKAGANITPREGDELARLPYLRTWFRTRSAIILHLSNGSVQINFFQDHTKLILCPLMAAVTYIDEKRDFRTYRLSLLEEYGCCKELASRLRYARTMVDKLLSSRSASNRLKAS
# RORgamma inh – qHTS for inhibitors of ROR gamma transcriptional activity | 310,000 compounds, 5.4% hits | Potency, µM (titrated, usually from 53.6 µM), for the others: at the top dose activity change, negative = inhibition, hits mostly inhibitors | Drosophila S2 Gal4-RORgamma UAS-luciferase reporter, 20 h | Nuclear receptor ROR-gamma (Mus musculus), P51450; also: nearly all actives have a fitted effect of over 60% in size
#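 Using a luciferase readout, inhibitors were identified by reduced reporter activity in Drosophila cells coexpressing a copper-inducible Gal4–ROR gamma fusion and UAS-driven Photinus luciferase, incubated 20 hr after 700 uM copper sulfate.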
# Sfp PPTase inh – qHTS Assay for Inhibitors of Bacillus subtilis Sfp phosphopantetheinyl transferase (PPTase); 310,000 compounds, 3.5% hits; Potency, µM, for inactives: largest response in the series, negative = inhibition, usual class: inhibitors; Biochemical Sfp PPTase activity, qHTS;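 also: the enzyme is Sfp with the accession as filed and its product quenches rhodamine fluorescence; 0% = enzyme reaction without inhibitor and -100% = no enzyme wells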
#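 After 15 min at room temperature with compound, 15 nM Sfp received 5 uM rhodamine-CoA plus 12.5 uM BHQ-2-ybbR (50 mM Hepes pH 7.6, 10 mM MgCl2). Rate came from the fluorescence difference over 30 min, ex 525/em 598 nm.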
# * hit, by the source's call; u = inconclusive; x = no result given; [ ] = remark or other dose. The list is not random: actives were taken first. Their share in the collection is about 12%. Unless noted, calls follow the shape of the dose curve; as a rule, active = well fitted curve in the direction sought with a large enough effect; inconclusive = small, poorly fitted or top-dose-only effect, or another doubt; inactive = no such curve, though single readings can be large; an effect the other way counts as inactive or inconclusive. Unless noted, % is scaled to controls: 0 for no effect and ±100 for the full control effect; potency is read from the fitted curve at half-maximal effect.
SMILES,VP16 counter,ALDH1A1 inh,PLK1 PBD inh,RORgamma inh,Sfp PPTase inh
Cc1ccc(C)c(NC(=O)CN2C(=O)C3CC=CCC3C2=O)c1 (stereo not drawn),x,x,-11%,x,x
O=C(CN1CCN(Cc2ccccc2)CC1)c1ccc(Br)cc1,-12%,2.5µM*,-1%,-1%,1%
CCc1cc2c(nc1CC)CCN(CC/C(C)=N/OC[C@@H](O)COCc1ccco1)C2,-9%[10 µM],16%[13.5 µM],x,-10%[10 µM],1%
CC(N)CCCP(=O)(O)O (stereo not drawn),x,-1%,x,x,-12%
CCOc1ccc(N2C(=O)CC(N3CCc4ccccc43)C2=O)cc1 (stereo not drawn),-2%,-7%,-3%,-13%,22%
c1ccc(CCSc2nccn2-c2ccccc2)cc1,-6%,-9%,-8%,10µM*,3%
CC(=O)Nc1ccc(S(=O)(=O)NCC(=O)NNC(=O)COc2c(C)cccc2C)cc1,x,x,-5%,x,x
Cc1sc(NC(=O)c2ccccc2)c(C(=O)NC(C)C)c1C,-1%,u,-1%,-5%,14%
c1ccc(CN2CCN(c3nc(-c4ccccc4)nc(-n4ccnc4)n3)CC2)cc1,u,-4%,-3%,14µM*,32µM*
COc1ccccc1-c1ccc2c(c1)C(C)(Cc1ccc(F)c(Cl)c1)C(=O)N2 (stereo not drawn),x,x,4%,x,x
CCC(=O)Nc1ccc2c(c1)C(=O)c1ccccc1C2=O,-9%,7.9µM*,-8%,-39%,6%
CC(C)CNC(=O)c1cc(S(=O)(=O)N2CCOCC2)ccc1N1CCCC1,7%,x,6%,-19%,8%
Cc1ccccc1-c1csc(C(C)(O)c2ccc(F)c(F)c2)n1 (stereo not drawn),x,x,-9%,x,x
CCCN1C(=O)/C(=C/c2c(N3CCNC(=O)C3CC(=O)OC)nc3c(C)cccn3c2=O)SC1=S (stereo not drawn),-7%,5µM*,x,26%,-22%
C[C@@H]1C=CC(=O)O[C@@H]1c1ccc(Cl)cc1,-1%,x,-16%,u,17%
COc1cc([N+](=O)[O-])ccc1NC(=S)Nn1cnnc1,-8%,x,9.5µM*,-13%,20µM*
c1ccc(Cn2c(-c3cncs3)nc3ccccc32)cc1,20%,u,1%,-26%,u
COC(=O)N1CCC2(CCCN(Cc3nccs3)C2)CC1,-19%,-2%,x,0%,-9%
COc1cc2c(cc1OC)C1O[C@](CCCCN3C(=O)c4ccccc4C3=O)(C2)Oc2c1c(=O)oc1ccccc21,-8%[10 µM],x,x,3%[10 µM],-11%
CCCN(CC(=O)Nc1ccccc1C)C(=O)c1ccc(OCc2c(C)noc2C)cc1,x,x,-1%,x,x
CCCCNC(=O)C1(C)CCN1C(=O)Cc1cccc2ccccc12 (stereo not drawn),x,x,2%,x,x
Cc1cccc(N2C(=O)/C(=C\c3ccc(C(=O)O)cc3)c3ccccc3C2=O)c1,2%,u,6.7µM*,-8%,5%
O=S(=O)(NCCSc1ccc(Cl)cc1)c1ccc2c(c1)OCCO2,-12%,14µM*,-7%,u,-5%
Cc1nn(C)c(C)c1S(=O)(=O)N(CC(=O)N1CCc2ccccc2C1)c1ccc(C(C)C)cc1,-10%,11µM*,1%,16%,-4%
S=C1SCN(CC2CC2)CN1CC1CC1,7.1µM*,x,-10%,7.9µM*,35µM*
SMILES,VP16 counter,ALDH1A1 inh,PLK1 PBD inh,RORgamma inh,Sfp PPTase inh
O=C(Nc1ccc(Cl)c(Cl)c1)Nc1cc(S(=O)(=O)N2CCOCC2)ccc1N1CCCC1,-2%,u,17µM*,u,4%
O=C(Nc1ccc(Cl)cc1)Nc1ccc(S(=O)(=O)Nc2ncccn2)cc1,7%,-3%,-7%,10%,15%
COc1ccc(-n2c(Cc3cccn3C)nnc2SCC(=O)Nc2ccc3c(c2)OCCO3)cc1,-10%,1µM*,-7%,u,1%
Cc1cc(CNC(=O)Cc2ccccc2)c2ccccc2n1,u,3%,-13%,39%,16%
COc1ccc2c(c1)O[C@@H](c1cccc(C(F)(F)F)c1)[C@H](OC(=O)NS(=O)(=O)c1ccc(F)cc1)C2=O,6%,-2%,x,19%,10%
O=C(NNC(=S)Nc1ccc(Br)cc1)c1cccnc1,u,x,-18%,10µM*,22%
CCCCCCCCCCOc1cc2c(=O)c(C(=O)OCC)c[nH]c2cc1OCC,-4%,x,x,7%,-3%
Cc1ccc(NC(=O)CNC(=O)CN2C(=O)c3ccccc3C2=O)cc1,x,x,-3%,x,x
Cc1ccc(OCC(=O)NCc2ccco2)c([N+](=O)[O-])n1,-4%[10 µM],-2%,-3%,-6%,-3%
COc1ccc(C(=O)/C=C/c2ccc(N3CCCCC3)c([N+](=O)[O-])c2)c(OC)c1,-6%,20µM*,4%,u,-11%
O=C(OCc1ccccc1)c1c(-c2ccccc2)oc2c1C(OCCO)CCC2 (stereo not drawn),x,x,-6%,x,x
O=C(NCc1nc2ccccc2[nH]1)[C@H]1C[C@@H]1[C@H](NP(=O)(c1ccccc1)c1ccccc1)c1ccccc1,7%,-9%,x,0%,0%
COc1ccc(CNC[C@H]2O[C@@H](n3ccc(=O)[nH]c3=O)[C@H](O)[C@@H]2O)cc1,x,x,-7%,x,x
O=C(Cc1ccccc1)N/N=C/c1ccc([N+](=O)[O-])s1,u,u,-10%,u,-82%
COc1ccc(C2=CC(c3sccc3C)n3nnnc3N2)cc1 (stereo not drawn),3%,2µM*,-5%,u,50µM*
CCC(C)c1ccc(NC(=S)NN2CCOCC2)cc1 (stereo not drawn),4.5µM*,u,-6%,2.2µM*,6%
O=C(Nc1ccc2c(c1)nc1n2CCOC1)c1ccco1,-8%,-12%,-4%,-45%,5%
CCOC(=O)c1sc(N)c(C(=O)Nc2ccccc2)c1C,25%,11µM*,9.5µM*,25%,20µM*
CCOC(=O)/C(C#N)=C/c1ccc(SC)cc1,-1%,18µM*,-4%,-2%,u
NC(=O)C[C@H](NC(=O)c1ccc(Cl)cc1)C(=O)OCc1ccccc1,x,x,1%,x,x
CC(C)CC(=O)NC(=S)Nc1ccc(NC(=O)c2ccco2)cc1,-15%,-7%,-2%,13µM*,4%
CCOC(=O)/C(=N\Nc1ccccc1)P(=O)(c1ccccc1)c1ccccc1,-12%,x,-5%,-8%,20µM*
